Shiga toxin inh – inhibitors of Shiga toxin in Vero cells; 290,000 tested, 9.2% active; Vero cells, Shiga toxin protein synthesis inhibition reporter; inhibition, % at 38.7 µM; AID 2315; in the data active = inhibition mostly above about 28%, no sharp cut-off; inactive = mostly below about 43%; note: 0% is about no effect
Pf growth 48h – inhibits P. falciparum growth in the first generation, 48 h; Potency, µM (highest dose often 28.7 µM), inactives show at the top dose activity change, negative = inhibition, usual class: inhibitors; 310,000 tested, 5.9% active; P. falciparum luciferase growth in erythrocytes, 48 h; note: potency is the fitted concentration of half-maximal effect; % is set by controls: 0 for no effect and ±100 for the full control effect
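Erythrocytes infected with P. falciparum carrying an integrated firefly luciferase reporter (2% hematocrit, 0.1% parasitemia final) were exposed to compounds in RPMI 1640 with 0.5% Albumax at 37 C, 5% CO2. Growth inhibition was scored as reduced luminescence.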
Pf growth 96h – inhibits malaria parasite growth, 96 h. Potency, µM (highest dose often 28.7 µM), without a hit: at the top dose activity change, negative = inhibition, actives largely listed as inhibitors. AID 504834. 320,000 tested, 6.9% active. P. falciparum luciferase reporter growth, 96 h; note: potency is the fitted concentration of half-maximal effect; % is set by controls: 0 for no effect and ±100 for the full control effect
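Cell-based qHTS: luciferase-tagged P. falciparum in erythrocytes (2% hematocrit, 0.05% parasitemia final) incubated with compounds for 96 hours, 37 C, 5% CO2; luciferase detection reagent then added and luminescence measured.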
Cycloheximide cs – affects cycloheximide protein synthesis inhibition readout, counter-screen; max response, %; 300,000 tested, 12% active; cell reporter, cycloheximide protein synthesis inhibition counterscreen; in the data active = max response mostly above about 13%, no sharp cut-off; inactive = mostly below about 14%; note: read at 38.3 µM for the half of the compounds with a filed dose; 0% is about no effect
LmPK inhibitor – blocks Leishmania mexicana pyruvate kinase activity | Potency, µM (titrated, usually from 57.5 µM), for inactives: top-dose activity change, negative = inhibition, usual class: inhibitors | Q27686 | purified LmPK, Kinase-Glo ATP luminescence, 1 h | 290,000 tested, 0.37% active; note: potency is the fitted concentration of half-maximal effect; % is set by controls: 0 for no effect and ±100 for the full control effect
Target sequence (Q27686 whole entry, looked up): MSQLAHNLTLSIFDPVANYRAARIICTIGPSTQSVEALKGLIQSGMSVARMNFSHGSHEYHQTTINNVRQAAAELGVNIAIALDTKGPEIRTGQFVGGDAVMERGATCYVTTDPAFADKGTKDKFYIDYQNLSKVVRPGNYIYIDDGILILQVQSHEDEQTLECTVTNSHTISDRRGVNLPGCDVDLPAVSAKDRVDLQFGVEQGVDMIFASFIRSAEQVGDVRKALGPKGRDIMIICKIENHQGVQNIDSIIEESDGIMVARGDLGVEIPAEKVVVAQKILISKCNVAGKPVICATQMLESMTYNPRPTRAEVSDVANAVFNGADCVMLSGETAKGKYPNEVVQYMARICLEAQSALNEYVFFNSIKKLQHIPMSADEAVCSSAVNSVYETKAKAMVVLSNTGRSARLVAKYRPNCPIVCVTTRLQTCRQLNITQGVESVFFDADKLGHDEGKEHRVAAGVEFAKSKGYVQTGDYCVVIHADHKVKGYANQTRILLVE
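Purified LmPK (0.1 nM) with 0.5 mM PEP and 0.1 mM ADP in imidazole buffer pH 7.2 with MgCl2/KCl, 1 h at room temperature. ATP formed was read by luciferase luminescence and normalized to no-enzyme and uninhibited controls.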
Starred values were filed as active, the others as inactive; ? = inconclusive; nt = no result given; + = active, no number; [ ] = dose if it differs, or a comment. Only some compounds are listed: those with a hit (about 22% of all), similar ones and a draw of the others. Unless noted, calls come from the whole dose curve; as a rule, active = well fitted inhibition curve with a large enough effect; inconclusive = small, poorly fitted or top-dose-only effect, or another doubt; inactive = no such curve, though single readings can be large or run the other way.

SMILES	Shiga toxin inh	Pf growth 48h	Pf growth 96h	Cycloheximide cs	LmPK inhibitor
N#Cc1c2ccc(O)cc2n2ccccc12	27	-17%	-14%	27*	-3%
Cc1cc(-c2ccc(Cl)cc2Cl)c(C#N)c(=O)[nH]1	44*	25%	8%	21*	-1%
Cc1ccc(C(=O)Nc2ccc(Cl)cn2)cc1S(=O)(=O)N1CCOCC1	61*	-23%	95%	35*	-4%
O=C(NCCOc1ccccc1)c1cc2ccccc2o1	117*	170%	nt	45*	-1%
O=C(COc1ccccc1)NNC(=O)c1cc2ccccc2o1	2	11%	?	-2	3%
CC1CCC2(CC1)NC(=O)N(CC(=O)Nc1cccc(C#N)c1)C2=O (stereo not drawn)	nt	2%	27%	nt	nt
Cc1ccc(NC(=O)Cn2c(=O)oc3ccccc32)c(C)c1	nt	-2%	?	-4	6%
Cc1nc(Nc2ccccc2)sc1C	71*	?	?	46*	3%
CCOC(=O)C1CCN(C(=O)c2cc(COc3ccc(OC)c4ccccc34)on2)CC1	82*	12%	2%	43*	8%
COC(=O)c1cc(OC)c(OC)cc1NC(=O)c1cc(C(C)(C)C)oc1C	0	2.9µM*	?	1	2%
CCN1CCc2nc3sc(C(=O)Nc4cccnc4Cl)c(N)c3cc2C1	11	?	?	10	-8%
COc1ccc(-c2nn(-c3ccccc3)cc2C(=O)O)cc1OC	17	nt	37%	17	10%
COCCCn1c(=O)c2ccccc2n(CC(=O)NC2CCCCC2)c1=O	5	?	12%	-9	4%
Clc1ccc(-n2nnnc2SCc2cn3ccccc3n2)cc1	-7	nt	?	1	-8%
COc1ccc(C(=O)OCn2nnc3ccccc3c2=O)cc1	29	13%	37%	21	1%[11.5 µM]
CCCNC(=O)C(CC)NC(=O)c1cccc([N+](=O)[O-])c1 (stereo not drawn)	nt	?	-3%	nt	nt
COc1ccc2c3c(cccc13)N(C)N=C2C	-2	10µM*	0%	1	-9%
COc1ccc(CNCc2ccncc2)cc1OC	-7	?	10µM*	2	-2%
CCOc1ccc(CCNS(=O)(=O)c2ccc3c(c2)oc(=O)n3C)cc1OCC	-7	-3%	13µM*	5	1%
O=C(O)[C@@H]1[C@H]2C[C@H]3c4[nH]c5ccccc5c4CCN3C[C@@H]2CC[C@@H]1O	nt	?	7.4µM*	nt	nt
COc1cc(/C=C2\C(=O)NC(=O)N(c3ccccc3)C2=O)c([N+](=O)[O-])cc1OC	-9	17%	33%	-1	0%
CCOC(=O)C1=C(C)NC(=S)NC1c1ccc(OCC(=O)N2CCCCCC2)c(OC)c1 (stereo not drawn)	-10	0%	?	1	2%
CC(=O)N1CCN(C(=O)c2oc3ccccc3c2C)CC1	-27	-19%	-6%	0	-12%
CCN(CC)C(=O)C1CCCN(Cc2ccc3ccccc3c2)C1 (stereo not drawn)	-5	9%	13µM*	-2	-1%
Cc1ccc(COc2ccc(C)nc2[N+](=O)[O-])cc1	83*	476%	226%	50*	7%
SMILES	Shiga toxin inh	Pf growth 48h	Pf growth 96h	Cycloheximide cs	LmPK inhibitor
CC(=O)Nc1nonc1-c1nc2ccccc2n1Cc1nnc(C)o1	2	3%	-11%	-2	-1%
Cc1ccc(CNC(=O)[C@H](C)[C@H]2C[C@]2(C)[C@H](NC(=O)OCc2ccccc2)c2ccccc2)o1	19	?	?	10	7%
Cc1ccc(Nc2ccc([N+](=O)[O-])cn2)cc1Cl	46*	?	-8%	27*	1%
NS(=O)(=O)c1ccc(CCNC(=O)Nc2ccc(Cl)c(Cl)c2)cc1	-14	3%	nt	1	7%
COc1cc(/C=C(/C#N)c2nc3ccccc3[nH]2)ccc1OCC(=O)Nc1ccccc1C(C)C	32	?	9.3µM*	2	-1%
CCOc1ccc(/C=C/C(=O)c2ccccc2)cc1OC	80*	37%	-12%	56*	-7%
c1ccc(-c2nnc(SCc3cn4ccsc4n3)o2)cc1	93*	-77%	0%	30*	-2%
COc1cc(/C=C2\SC(=Nc3ccc(Cl)c(C(=O)O)c3)NC2=O)c(Br)c(Br)c1O	9	21%	?	-1	?
COCCOc1ccc(C(F)(F)F)cc1NC(=O)COC(=O)c1cc[n+]([O-])cc1	nt	?	-1%	nt	nt
Cn1c(CSCc2ccccc2Cl)nnc1SCC(=O)Nc1nccs1	-7	?	12µM*	-2	1%
CCOc1ccc(S(=O)(=O)Nc2ccc(C(=O)NCC(C)(C)N3CCOCC3)cc2)cc1	nt	?	-5%	nt	nt
Cc1ccc(CCNC(=O)CCS(=O)(=O)c2ccc3c(c2)oc(=O)n3C)cc1	-8	-2%	?	-11	1%
COC(C(=O)NNC(=O)CCc1ccccc1)c1ccccc1 (stereo not drawn)	-22	-30%	-39%	-3	-6%
O=C(NCc1ccco1)c1cc2ccccc2c(=O)o1	148*	12%	-1%	67*	5%
Cc1cccc2nc(CSc3ccc(Cl)cc3)cn12	91*	51%	?	49*	-18%
CC(=O)Nc1nc2ccccc2n1Cc1ccc(Cl)cc1	35	2.9µM*	?	-2	1%
CSc1nnc(NC(=O)CCc2ccccc2)s1	27	9%	-8%	17	4%
Cc1ccc(CNC(=O)COc2ccc(C)nc2[N+](=O)[O-])cc1	-9	36%	51%	-3	-1%
O=C(Oc1c(Cl)cc(Cl)c2ccccc12)N1CCCCC1	35	nt	12µM*	14	1%
O=C(N/N=C/c1ccncc1)c1nc2ccccc2c(=O)[nH]1	32	51%	57%	17*	2%
CCCOc1ccc(C(=O)Nc2cccnc2)cc1	nt	184%	21%	29*	-7%
Cc1ccc(NC(=O)CCSCCc2ccccn2)cc1	21	-6%	?	9	3%
COc1ccc(-c2noc(=O)n2Cc2ccccc2Cl)cc1	1	-10%	-18%	-4	5%
Cc1ccccc1NC1=C/C(=N\S(=O)(=O)c2ccc(C(=O)O)cc2)c2ccccc2C1=O	36*	2.6µM*	?	19	0%

Screening results (PubChem)
